Two compounds from PubChem BioAssay AID1159580 (chemical genetic matrix, 2015) can be followed below.

This assay is described as follows: chemical genetic growth profiling, strain panel (AID 1159580).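 Also: tested at 20 µM; growth read once vehicle control cultures reached saturation at 30 °C; 1 = growth at the plate median or of vehicle wells; lower values mean less growth of the strain.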 Particulars: S. cerevisiae deletion strains, growth OD.
The mark [1] stands for this setting: locus YAL040C, strain CLN3, active compounds read low.
Where [2] appears, read: locus YCL061C, strain MRC1 (second series), active compounds read low.
The mark [3] stands for this setting: locus YDR150W, strain NUM1, active compounds read low.
The mark [4] stands for this setting: locus YDR363W, strain ESC2, active compounds read low.
Where [5] appears, read: locus YER002W, strain NOP16, active compounds read low.
[6] abbreviates: locus YMR263W, strain SAP30, active compounds read low.
Where [7] appears, read: locus YMR307W, strain GAS1, active compounds read low.
Where [8] appears, read: locus YNL175C, strain NOP13, active compounds read low.
Setting [9] is: locus YNL197C, strain WHI3, active compounds read low.
Where [10] appears, read: locus YNL224C, strain SQS1, active compounds read low.
[11] abbreviates: locus YOR083W, strain WHI5 (second series), active compounds read low.

Among all 5,500 compounds or so, about 2,000 (36%) were called active. About 18% were inconclusive and are not listed. The list shows a part of the results. A number with no mark means an inactive call. Rule as the data show it: active = normalized growth mostly below about 0.91 (no sharp cut-off); inconclusive = no clear call, values can overlap the other calls; inactive = mostly above about 0.92.

As for `C/C(=C\c1ccc(C(=O)O)cc1)c1ccc2c(c1)C(C)(C)CCC2(C)C`, the normalized growth by setting is: under setting [1], 1.04; under setting [2], 1.02; under setting [3], 1.01; under setting [4], 1.02; under setting [5], 1; (locus YJR075W, strain HOC1, active compounds read low) 1.01. Further, the normalized growth is 1.01 under setting [6]; 1.02 under setting [7]; 0.994 (locus YNL128W, strain TEP1, active compounds read low); 0.994 under setting [8]; 0.965 under setting [9]; 1 under setting [10]. Moreover, the normalized growth is 1.03 (locus YNL322C, strain KRE1, active compounds read low); 1.01 under setting [11]; 1.01 (locus YPL241C, strain CIN2, active compounds read low).
For `CC(N)(C(=O)O)c1ccc(C(=O)O)cc1` (stereo not drawn), the normalized growth (locus YAL013W, strain DEP1, active compounds read low) is 1.01; the normalized growth under setting [1] is 1.12 [resistant] (active); the normalized growth under setting [2] is 1.01; the normalized growth under setting [3] is 0.998; the normalized growth under setting [4] was 1.03; the normalized growth under setting [5] is 0.995. Further, the normalized growth runs as follows: (locus YGR229C, strain SMI1, active compounds read low) 1.01; under setting [6], 0.996; under setting [7], 1; under setting [8], 1; under setting [9], 1.02; under setting [10], 1. In addition, the normalized growth under setting [11] is 1.02.
